Source: PubChem
PI5P4Ka inh: qHTS for Inhibitors of phosphatidylinositol 5-phosphate 4-kinase (PI5P4K) | Phosphatidylinositol 5-phosphate 4-kinase type-2 alpha (Homo sapiens), P48426 | PI5P4Kalpha enzyme, ADP-Glo luminescence, 60 min; active compounds read low | max response, % | 330,000 compounds, 1.2% hits | AID 652105, 2013; active means max response of -50% or lower; inconclusive means between -30% and -50%; inactive means -30% or higher; further: value at the top dose of about 77 µM; on the % scale 0 is the no-effect control and ±100 the full control effect
Target sequence (P48426 whole entry, looked up): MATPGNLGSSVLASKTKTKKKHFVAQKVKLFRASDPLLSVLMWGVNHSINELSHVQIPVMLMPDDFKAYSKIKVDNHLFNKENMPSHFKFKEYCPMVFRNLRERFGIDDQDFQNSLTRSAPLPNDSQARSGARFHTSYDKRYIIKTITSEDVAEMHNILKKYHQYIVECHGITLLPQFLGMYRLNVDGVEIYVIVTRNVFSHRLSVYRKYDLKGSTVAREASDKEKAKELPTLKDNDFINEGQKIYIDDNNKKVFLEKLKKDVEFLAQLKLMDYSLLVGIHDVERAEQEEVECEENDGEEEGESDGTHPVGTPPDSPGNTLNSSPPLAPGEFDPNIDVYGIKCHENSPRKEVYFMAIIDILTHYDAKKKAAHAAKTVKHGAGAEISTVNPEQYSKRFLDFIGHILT
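Reactions run in 0.038 M HEPES pH 7.4, 0.28 mM EGTA, 0.1% CHAPS and 5% DMSO, with PI5P4Kalpha, substrate, compound and 5 microM ATP final, one hour at room temperature. Readout is ADP-Glo luminescence.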
POLI inh: qHTS for Inhibitors of Polymerase Iota; Pol iota fluorescent replication assay, 10 min; Potency, µM (series often up to 115 µM), for the others: at the top dose activity, negative = inhibition, most hits filed as inhibitors; 390,000 compounds, 1% hits; AID 588590, 2011; further: potency means the concentration at half of the fitted maximal effect
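Pol iota at 10 nM preincubated 15 min with compounds at room temperature; reaction started with fluorescent substrate, 50 nM final. Fluorescence read kinetically at 0 and 10 min; buffer-only wells as negative control.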
12-LOX inh: Primary qHTS assay for inhibitors of human arachidonate 12S-lipoxygenase (ALOX12): Round 2 | Polyunsaturated fatty acid lipoxygenase ALOX12 (Homo sapiens), P18054 | purified 12hLO, xylenol orange hydroperoxide absorbance | Potency, µM (series often up to 108 µM), for the others: at the highest dose activity change, negative = inhibition, usual class: inhibitors | 580,000 compounds, 1.1% hits | AID 1671190, 2021; further: potency means the concentration at half of the fitted maximal effect; on the % scale 0 is the no-effect control and ±100 the full control effect
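Purified human 12hLO (150 nM final) in 25 mM Hepes, 0.01% Triton X-100, pH 7.0 was preincubated 15 min at room temperature with compound. Then 40 uM arachidonic acid was added, 30 min. Hydroperoxide was read by Fe-XO absorbance ratio 573/405 nm.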
POLK inh: qHTS for Inhibitors of Polymerase Kappa; Potency, µM (doses to about 107 µM), for the others: at the top dose activity, negative = inhibition, actives largely listed as inhibitors; 400,000 compounds, 0.53% hits; purified Pol kappa, fluorescent DNA synthesis assay, 10 min; DNA polymerase kappa (Homo sapiens), Q9UBT6; further: potency means the concentration at half of the fitted maximal effect; on the % scale 0 is the no-effect control and ±100 the full control effect
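10 nM Pol kappa was preincubated with compounds for 15 min at room temperature. Reaction started with 50 nM (final) substrate. Fluorescence read kinetically at 0 and 10 min.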
POLB inh: qHTS Assay for Inhibitors of DNA Polymerase Beta; AID 485314, 2010; Pol beta primer extension/strand displacement, fluorescence kinetic; 340,000 compounds, 1.3% hits; Potency, µM (highest dose often 114 µM), without a hit: at the highest dose activity change, negative = inhibition, usual class: inhibitors; further: potency means the concentration at half of the fitted maximal effect; on the % scale 0 is the no-effect control and ±100 the full control effect
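Enzyme-only controls used 10 nM Pol beta; buffer lacking enzyme served as negative control. Compound preincubated 15 min, then 50 nM substrate added; 0 and 10 min reads at room temperature.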
POLH inh: qHTS for Inhibitors of Polymerase Eta. DNA polymerase eta (Homo sapiens), Q9Y253. recombinant Pol eta, fluorescent DNA replication assay. Potency, µM (doses to about 114 µM), for the others: top-dose activity change, negative = inhibition, actives largely listed as inhibitors. 390,000 compounds, 1.2% hits. AID 588591, 2011; further: potency means the concentration at half of the fitted maximal effect; on the % scale 0 is the no-effect control and ±100 the full control effect
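Fluorescent replication assay: 50 nM final substrate added after a 15 min room-temperature compound preincubation with 10 nM enzyme. Signal taken at 0 min and again at 10 min.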
An asterisk follows results filed as active; i = inactive; u = inconclusive; x = not tested or not shown; ! = repeats disagree; [ ] = another dose, or the depositor's remark. Shown are actives, neighbours in structure and some others; about 2.9% of the full set was active somewhere. Unless noted, the call rests on the fitted dose curve; in most records, active means well fitted inhibition curve with a large enough effect; inconclusive means small, poorly fitted or top-dose-only effect, or another doubt; inactive means no such curve, though single readings can be large or run the other way.

SMILES | PI5P4Ka inh | POLI inh | 12-LOX inh | POLK inh | POLB inh | POLH inh
c1ccc(-c2c3c(nc4ccccc24)CCSC3)cc1 | x | x | 9.4% | x | x | x
Cc1cc(O)c(C(C)C)cc1N=Cc1ccc(N(C)C)cc1 | -15.7 | u | u | -13.2% | x | -21.1%
CN(c1ccccc1)c1ccc2nnc(-c3cc(C(=O)Nc4ccccn4)ccn3)n2n1 | x | x | -10.7%[176 µM] | x | x | x
C#CCOCCOCCOCCNc1nc(N2CCN(C(=O)[C@H](CC(N)=O)n3cc(C(N)[C@H](C)CC)nn3)CC2)nc(N2CCN(C(=O)[C@H](CC(N)=O)n3cc(C(N)[C@@H](C)CC)nn3)CC2)n1 (some centres undefined) | 4.6 | u | 0.631µM* | 1.1% | x | -14.2%
O=C1C2CC=C(Cl)CC2C(=O)N1CCc1ccccc1 (centres undefined) | x | u | 10µM* | -17.8% | -29.4% | -2.6%
Cc1ccccc1/C=N/NC(=O)c1cccnc1 | -0.8 | -0.8% | u | -8.5% | 3.6% | 4.0%
CC(C)(C)c1ccc(CC/C=N/O)cc1 | x | x | 11.2µM* | x | x | x
COc1ccc2c(c1)O/C(=C\c1ccco1)C2=O | -14.2 | 21.9% | 30.6% | -26.4% | u | -7.3%
Cc1ccc(OCc2ccc(-c3nc(C#N)c(NC4CC4)o3)o2)cc1C | x | x | -13.3% | x | x | x
Cn1c(/N=C/c2cccs2)nc2ccccc21 | x | 19.5% | 1.4% | -8.9% | 25.0% | -4.2%
COc1ccc(C(=O)COC(=O)c2cc([N+](=O)[O-])ccc2N2CCOCC2)c(OC)c1 | -23.5 | 79.4µM* | -12.6% | -16.8% | x | u
O=[N+]([O-])c1ccc(Cl)c(-c2ccc(/C=N/n3cnnc3)o2)c1 | -1.4 | u | 0.0% | u | 25.1µM* | u
COc1ccc(N2CCN(c3nc(=S)n(-c4ccccc4)c(C)c3C(C)=O)CC2)cc1 | x | 13.7% | 39.8µM* | -7.5% | -28.5% | 8.3%
COc1cccc2sc(Nc3nc(-c4cc5ccccc5oc4=O)cs3)nc12 | u | u | -17.5% | u | 35.5µM* | u
Cc1ccc(OCC(=O)NNC(=O)c2cc3ccccc3o2)cc1C | 9.0 | u | 0.0% | u | 28.2µM* | u
c1ccc2c(-c3csc(NC4CC4)n3)c[nH]c2c1 | x | x | -49.9% | x | x | x
COC(=O)C1=C(C)N(Cc2ccc(Br)cc2)C(=S)NC1c1ccc(F)cc1 (centres undefined) | x | x | 39.8µM* | x | x | x
COc1cc(Br)c(C2CC(=O)Nc3cc4c(cc32)OCO4)cc1OC (centres undefined) | x | x | -19.6% | x | x | x
CC(C)c1c(O)ccc2c1CC[C@H]1C(C)(C)CCC[C@]21C | -6.7 | -11.0% | -12.2% | -6.1% | x | -11.9%
CC(/C=C/c1ccco1)=N\NC(=O)c1cc(C)[nH]n1 | x | 17.8µM* | 6.9% | u | 20µM* | 79.4µM*
N#C/C(=C/c1ccccc1)C(=O)OCC1CCCO1 (centres undefined) | x | x | -16.3% | x | x | x
CNC(=O)NC(=O)CSc1ccc2ccccc2n1 | x | x | 7.0% | x | x | x
C=CCN1CCN(c2nc3c(c(=O)[nH]c(=O)n3C)n2Cc2cc(C)ccc2C)CC1 | x | x | 3.1% | x | x | x
Cn1cc(CN2CCN3CCCC3C2)c(-c2ccc(C3CCCCC3)cc2)n1 (centres undefined) | x | x | 16.4% | x | x | x
O=C(NCc1ccco1)c1ccccc1F | -18.9 | u | u | -28.9% | u | 22.4µM*
SMILES | PI5P4Ka inh | POLI inh | 12-LOX inh | POLK inh | POLB inh | POLH inh
CC(NC(=O)CSc1ccccc1)c1ccc2c(c1)OCCO2 (centres undefined) | x | x | 12.7% | x | x | x
O=C1ON=C(c2ccc(Cl)cc2)/C1=C/c1ccc(O)cc1 | u | 60.4% | 31.6µM* | 0.3% | 4.6% | u
Nc1c(C=C2C=CC(=O)C=C2)c(=O)nc2snc(SCc3ccccc3)n12 | -51.2* | u | u | -4.4% | u | u
CCCCn1c(N)c(N(CCOC)C(=O)c2cc(-c3ccc(OC)c(OC)c3)nc3ccccc23)c(=O)[nH]c1=O | -1.0 | 26.6% | 15.8µM* | -15.9% | x | -11.3%
CC(C)(C)C1CCc2onc(C(=O)N3CCCCCC3)c2C1 (centres undefined) | x | x | 17.2% | x | x | x
Cc1ccc(CCC(=O)O)cc1Cl | x | x | 16.5% | x | x | x
COc1cc(/C=C(\C#N)c2ccc(F)cc2)ccc1OCc1ccccc1 | x | x | 14.8% | x | x | x
Cc1cc(O)c(C=O)c2c1C(=O)Oc1c(CO)c(O)c3c(c1O2)C(O)OC3=O (centres undefined) | -84.0* | 1.12µM* | x | 0.794µM* | 2.24µM* | 2.82µM*
Cc1cc(C)nc(NS(=O)(=O)c2ccc(N3C(=O)C4CC=C(Cl)CC4C3=O)cc2)n1 (centres undefined) | -3.2 | -4.0% | 0.0% | 2.3% | 10.0% | -20.5%
O=C1c2ccccc2NC(c2ccc(-c3ccc(Br)cc3)o2)N1O (centres undefined) | x | 26.5% | 20µM* | -4.6% | 21.0% | -13.7%
COCCNC(=O)Cn1cc(/C=N/NC(=O)c2ccc(Oc3ccc(O)cc3)cc2)c2ccccc21 | -106.6* | 41.3% | u | -4.7% | -1.1% | -11.8%
COc1cccc(CN(C)Cc2cc(=O)oc3cc(O)c(Cl)cc23)c1 | -78.0* | -25.0% | -15.5% | -19.3% | 0.5% | -5.2%
COc1ccccc1/C=C/CN1CCCC(CO)(Cc2cccc(Cl)c2)C1 (centres undefined) | 26.1 | 9.8% | 39.8µM* | -8.6% | 24.0% | -24.4%
Cc1ccc2[nH]c(=O)c(CN(CCc3ccccc3)C(c3nnnn3Cc3ccco3)C(C)C)cc2c1 (centres undefined) | 1.4 | u | 11.2µM* | -18.0% | -1.8% | -13.0%
CC1(C)CC(=O)C2=C(C1)Nc1[nH]c(=S)[nH]c(=O)c1C2c1ccccc1 (centres undefined) | -57.1* | u | u | 2.9% | 15.2% | -6.8%
